Test results from the supplement of paper PMC11732987, “Enantioselective OTUD7B fragment discovery through chemoproteomics screening and high-throughput optimisation” (Communications Chemistry, 2025).

Experiments:
Assay in all cases: log2 ratio of Biotin-Ahx-Ub-VS probe labelling (fragment/DMSO); higher = less target engagement (more negative = stronger competition), active = hit call of the paper (q ≤ 0.05, log2 ratio ≤ -1)
Details in all cases: compound concentration: 200 uM; treatment time: 3 h
[1] = target: USP9X (UniProt Q93008)
USP9X, sequence (Q93008 whole entry, the tested form may be a part): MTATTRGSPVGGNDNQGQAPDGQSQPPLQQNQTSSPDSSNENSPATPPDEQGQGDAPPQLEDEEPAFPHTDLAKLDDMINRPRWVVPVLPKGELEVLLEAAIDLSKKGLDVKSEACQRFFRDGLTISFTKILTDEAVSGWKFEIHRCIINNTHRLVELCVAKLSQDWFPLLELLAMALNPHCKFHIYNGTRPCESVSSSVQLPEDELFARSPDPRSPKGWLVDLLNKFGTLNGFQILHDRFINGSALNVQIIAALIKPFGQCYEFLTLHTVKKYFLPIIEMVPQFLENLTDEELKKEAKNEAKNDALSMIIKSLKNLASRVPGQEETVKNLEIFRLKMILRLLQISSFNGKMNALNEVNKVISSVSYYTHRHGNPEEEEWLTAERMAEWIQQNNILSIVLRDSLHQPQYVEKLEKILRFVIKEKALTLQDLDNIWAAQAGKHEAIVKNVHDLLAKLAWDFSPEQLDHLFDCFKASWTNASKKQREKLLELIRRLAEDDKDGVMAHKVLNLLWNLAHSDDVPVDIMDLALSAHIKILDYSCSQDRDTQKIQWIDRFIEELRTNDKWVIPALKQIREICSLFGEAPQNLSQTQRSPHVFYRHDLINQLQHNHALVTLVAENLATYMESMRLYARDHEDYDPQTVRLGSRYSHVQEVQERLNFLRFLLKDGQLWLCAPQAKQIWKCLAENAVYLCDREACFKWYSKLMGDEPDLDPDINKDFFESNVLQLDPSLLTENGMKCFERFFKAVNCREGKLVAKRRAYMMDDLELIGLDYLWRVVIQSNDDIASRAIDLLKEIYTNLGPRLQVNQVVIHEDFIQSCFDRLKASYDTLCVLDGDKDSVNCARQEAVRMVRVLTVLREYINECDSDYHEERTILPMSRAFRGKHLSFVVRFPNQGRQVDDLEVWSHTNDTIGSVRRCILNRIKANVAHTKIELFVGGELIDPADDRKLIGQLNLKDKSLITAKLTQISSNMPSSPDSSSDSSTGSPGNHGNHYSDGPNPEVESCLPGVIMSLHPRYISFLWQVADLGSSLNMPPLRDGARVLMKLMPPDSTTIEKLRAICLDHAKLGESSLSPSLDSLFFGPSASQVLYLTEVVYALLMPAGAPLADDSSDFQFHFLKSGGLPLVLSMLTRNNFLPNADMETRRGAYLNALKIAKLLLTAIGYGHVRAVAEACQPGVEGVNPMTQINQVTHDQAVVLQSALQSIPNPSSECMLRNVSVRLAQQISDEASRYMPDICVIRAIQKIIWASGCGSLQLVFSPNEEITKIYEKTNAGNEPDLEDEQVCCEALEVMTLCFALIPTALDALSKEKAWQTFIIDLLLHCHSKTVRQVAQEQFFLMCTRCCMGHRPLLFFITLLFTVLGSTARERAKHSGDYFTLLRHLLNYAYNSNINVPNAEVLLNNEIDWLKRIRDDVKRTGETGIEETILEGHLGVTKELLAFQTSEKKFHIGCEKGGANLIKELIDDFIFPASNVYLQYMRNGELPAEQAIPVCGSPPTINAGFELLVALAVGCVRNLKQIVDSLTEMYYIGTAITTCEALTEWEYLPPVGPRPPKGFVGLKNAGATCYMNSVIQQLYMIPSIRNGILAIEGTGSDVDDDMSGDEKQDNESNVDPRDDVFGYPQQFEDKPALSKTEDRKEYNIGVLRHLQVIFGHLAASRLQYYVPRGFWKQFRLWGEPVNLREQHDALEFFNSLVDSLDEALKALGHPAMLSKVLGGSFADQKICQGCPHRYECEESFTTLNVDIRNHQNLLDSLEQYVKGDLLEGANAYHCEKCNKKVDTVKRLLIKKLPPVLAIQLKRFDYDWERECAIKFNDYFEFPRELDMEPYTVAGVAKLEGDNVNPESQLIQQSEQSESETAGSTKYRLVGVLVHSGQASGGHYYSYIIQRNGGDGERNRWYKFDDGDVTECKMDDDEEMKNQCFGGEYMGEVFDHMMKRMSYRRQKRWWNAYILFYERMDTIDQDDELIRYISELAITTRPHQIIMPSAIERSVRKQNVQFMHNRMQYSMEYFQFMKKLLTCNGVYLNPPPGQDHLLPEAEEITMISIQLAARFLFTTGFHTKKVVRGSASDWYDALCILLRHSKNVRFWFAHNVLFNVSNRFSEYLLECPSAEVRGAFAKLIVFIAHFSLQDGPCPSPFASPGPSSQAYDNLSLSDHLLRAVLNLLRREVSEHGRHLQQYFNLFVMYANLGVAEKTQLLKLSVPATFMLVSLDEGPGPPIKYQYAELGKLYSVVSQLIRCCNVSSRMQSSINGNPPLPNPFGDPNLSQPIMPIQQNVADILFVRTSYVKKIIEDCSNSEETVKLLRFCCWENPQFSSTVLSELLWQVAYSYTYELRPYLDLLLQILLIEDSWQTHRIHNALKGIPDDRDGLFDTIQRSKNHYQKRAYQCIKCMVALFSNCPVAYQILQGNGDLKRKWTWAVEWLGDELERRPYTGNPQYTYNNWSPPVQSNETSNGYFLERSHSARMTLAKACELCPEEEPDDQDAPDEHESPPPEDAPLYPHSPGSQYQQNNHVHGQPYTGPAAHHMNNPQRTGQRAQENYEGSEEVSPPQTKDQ
In short: (§1)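 Using Biotin-Ahx-Ub-VS at 0.5 µM final for 1 h, DUBs were labelled in HEK293T lysate (495 µg per sample) that had first been treated in triplicate with fragment at 200 µM or vehicle for 3 h. NeutrAvidin enrichment, LysC and trypsin digestion and diaPASEF LC-MS/MS followed. Spectronaut label-free quantities were global-median-normalised. Values are average log2 fragment/vehicle ratios by unpaired t-test, using proteins with ≥2 unique peptides.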

[2] = target: UniProt O00487
In short: as §1

[3] = target: UniProt O00507
UniProt O00507, sequence (O00507 whole entry): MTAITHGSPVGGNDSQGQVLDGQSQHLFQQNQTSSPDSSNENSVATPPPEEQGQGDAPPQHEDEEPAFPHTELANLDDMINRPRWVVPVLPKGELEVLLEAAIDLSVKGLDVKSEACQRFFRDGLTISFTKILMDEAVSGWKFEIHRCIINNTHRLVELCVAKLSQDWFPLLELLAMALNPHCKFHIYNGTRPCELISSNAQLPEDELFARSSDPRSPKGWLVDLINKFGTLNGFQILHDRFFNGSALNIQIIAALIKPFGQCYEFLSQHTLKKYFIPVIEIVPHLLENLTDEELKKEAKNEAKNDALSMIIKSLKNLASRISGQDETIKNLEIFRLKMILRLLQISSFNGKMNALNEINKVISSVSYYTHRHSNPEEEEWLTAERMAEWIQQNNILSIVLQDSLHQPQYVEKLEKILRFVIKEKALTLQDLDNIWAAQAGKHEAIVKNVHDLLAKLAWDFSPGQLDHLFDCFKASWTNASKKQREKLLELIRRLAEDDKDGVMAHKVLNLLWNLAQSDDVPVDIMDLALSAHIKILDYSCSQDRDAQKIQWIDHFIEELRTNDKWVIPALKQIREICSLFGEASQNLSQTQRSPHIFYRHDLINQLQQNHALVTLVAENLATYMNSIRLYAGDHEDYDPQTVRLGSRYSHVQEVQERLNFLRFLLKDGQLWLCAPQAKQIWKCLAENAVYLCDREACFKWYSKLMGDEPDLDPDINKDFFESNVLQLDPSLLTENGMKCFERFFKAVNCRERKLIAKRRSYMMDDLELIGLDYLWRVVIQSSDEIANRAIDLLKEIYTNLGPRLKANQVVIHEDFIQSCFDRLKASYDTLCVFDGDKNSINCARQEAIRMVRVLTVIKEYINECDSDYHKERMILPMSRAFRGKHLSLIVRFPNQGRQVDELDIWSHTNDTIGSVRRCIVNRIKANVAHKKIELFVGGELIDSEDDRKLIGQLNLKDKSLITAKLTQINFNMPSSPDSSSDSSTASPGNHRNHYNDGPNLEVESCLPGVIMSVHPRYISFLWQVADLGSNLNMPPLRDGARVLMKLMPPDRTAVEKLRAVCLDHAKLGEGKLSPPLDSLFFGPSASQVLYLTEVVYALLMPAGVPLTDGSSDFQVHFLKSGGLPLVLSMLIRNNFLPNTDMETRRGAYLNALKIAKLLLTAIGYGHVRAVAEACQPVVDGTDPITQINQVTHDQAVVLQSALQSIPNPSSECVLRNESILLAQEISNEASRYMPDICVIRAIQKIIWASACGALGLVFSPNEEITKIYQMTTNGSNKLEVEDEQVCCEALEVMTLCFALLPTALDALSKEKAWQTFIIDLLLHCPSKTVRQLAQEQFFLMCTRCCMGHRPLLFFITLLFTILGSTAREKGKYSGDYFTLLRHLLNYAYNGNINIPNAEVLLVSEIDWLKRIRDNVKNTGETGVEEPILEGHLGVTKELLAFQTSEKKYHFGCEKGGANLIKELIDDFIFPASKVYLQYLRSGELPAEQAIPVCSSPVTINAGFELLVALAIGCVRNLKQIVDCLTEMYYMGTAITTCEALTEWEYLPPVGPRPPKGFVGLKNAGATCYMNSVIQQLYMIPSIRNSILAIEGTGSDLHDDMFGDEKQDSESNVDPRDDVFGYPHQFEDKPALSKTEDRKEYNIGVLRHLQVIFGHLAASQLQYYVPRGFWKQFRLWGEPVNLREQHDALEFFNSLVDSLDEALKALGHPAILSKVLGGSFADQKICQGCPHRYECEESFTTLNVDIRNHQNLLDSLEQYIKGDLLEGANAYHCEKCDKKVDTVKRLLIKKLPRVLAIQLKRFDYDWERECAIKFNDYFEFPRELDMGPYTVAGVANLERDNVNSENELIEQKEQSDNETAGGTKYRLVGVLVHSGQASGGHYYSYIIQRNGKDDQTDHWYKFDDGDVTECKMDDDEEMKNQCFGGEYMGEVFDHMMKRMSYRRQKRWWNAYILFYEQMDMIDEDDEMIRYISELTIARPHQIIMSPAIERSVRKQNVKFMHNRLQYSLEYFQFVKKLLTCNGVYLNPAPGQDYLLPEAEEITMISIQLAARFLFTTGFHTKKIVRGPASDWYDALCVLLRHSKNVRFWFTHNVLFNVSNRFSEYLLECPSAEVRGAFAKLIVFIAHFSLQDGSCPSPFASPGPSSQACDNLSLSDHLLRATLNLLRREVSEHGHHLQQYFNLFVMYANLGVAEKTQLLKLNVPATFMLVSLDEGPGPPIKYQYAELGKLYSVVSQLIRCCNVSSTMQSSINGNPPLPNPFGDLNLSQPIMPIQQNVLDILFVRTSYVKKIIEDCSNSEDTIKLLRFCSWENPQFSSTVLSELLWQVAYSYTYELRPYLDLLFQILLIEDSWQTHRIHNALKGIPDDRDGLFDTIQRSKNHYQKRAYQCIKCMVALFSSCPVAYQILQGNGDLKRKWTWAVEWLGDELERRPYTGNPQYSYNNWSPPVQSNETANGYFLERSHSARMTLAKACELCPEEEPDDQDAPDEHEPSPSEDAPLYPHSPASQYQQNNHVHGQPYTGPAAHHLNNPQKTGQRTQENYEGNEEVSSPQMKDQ
In short: as §1

[4] = target: UniProt P51784
In short: as §1

[5] = target: T1, UniProt Q5T2D3
T1 sequence (whole entry): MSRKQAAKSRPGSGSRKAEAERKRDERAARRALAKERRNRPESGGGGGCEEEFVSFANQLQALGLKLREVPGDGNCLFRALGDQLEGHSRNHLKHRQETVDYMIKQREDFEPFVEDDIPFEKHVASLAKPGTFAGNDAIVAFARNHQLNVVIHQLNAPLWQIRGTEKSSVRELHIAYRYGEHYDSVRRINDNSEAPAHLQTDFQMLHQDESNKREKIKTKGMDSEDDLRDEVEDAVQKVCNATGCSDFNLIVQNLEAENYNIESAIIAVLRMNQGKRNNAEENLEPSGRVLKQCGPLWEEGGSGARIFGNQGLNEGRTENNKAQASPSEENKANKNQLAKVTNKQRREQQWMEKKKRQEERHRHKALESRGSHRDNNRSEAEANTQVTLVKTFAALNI
In short: as §1

[6] = target: T2, UniProt Q8TE49
T2 sequence (whole entry): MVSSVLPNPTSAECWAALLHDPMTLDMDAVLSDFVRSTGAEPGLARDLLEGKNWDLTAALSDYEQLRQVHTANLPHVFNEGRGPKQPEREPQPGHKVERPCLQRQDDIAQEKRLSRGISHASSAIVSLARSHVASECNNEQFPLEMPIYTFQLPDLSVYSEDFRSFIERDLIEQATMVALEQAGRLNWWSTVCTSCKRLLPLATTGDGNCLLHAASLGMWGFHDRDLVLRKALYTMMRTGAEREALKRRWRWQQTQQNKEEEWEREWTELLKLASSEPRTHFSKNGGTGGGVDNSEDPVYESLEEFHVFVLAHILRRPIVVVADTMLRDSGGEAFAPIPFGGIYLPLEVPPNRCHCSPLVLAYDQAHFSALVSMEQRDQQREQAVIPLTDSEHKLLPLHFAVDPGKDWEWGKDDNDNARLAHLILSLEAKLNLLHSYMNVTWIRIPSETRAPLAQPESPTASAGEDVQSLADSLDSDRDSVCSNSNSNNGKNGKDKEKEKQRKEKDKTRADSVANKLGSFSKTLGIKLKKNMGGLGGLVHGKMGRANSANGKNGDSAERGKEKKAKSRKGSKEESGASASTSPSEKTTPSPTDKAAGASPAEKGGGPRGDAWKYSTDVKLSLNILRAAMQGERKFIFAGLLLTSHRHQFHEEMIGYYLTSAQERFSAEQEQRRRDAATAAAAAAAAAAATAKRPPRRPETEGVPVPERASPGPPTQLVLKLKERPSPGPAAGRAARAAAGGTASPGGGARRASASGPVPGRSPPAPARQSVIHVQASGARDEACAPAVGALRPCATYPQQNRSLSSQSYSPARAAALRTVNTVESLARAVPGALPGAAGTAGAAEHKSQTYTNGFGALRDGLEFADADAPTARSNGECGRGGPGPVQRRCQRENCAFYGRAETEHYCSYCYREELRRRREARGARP
In short: as §1

[7] = target: T3, UniProt Q9P2H5
T3 sequence (whole entry): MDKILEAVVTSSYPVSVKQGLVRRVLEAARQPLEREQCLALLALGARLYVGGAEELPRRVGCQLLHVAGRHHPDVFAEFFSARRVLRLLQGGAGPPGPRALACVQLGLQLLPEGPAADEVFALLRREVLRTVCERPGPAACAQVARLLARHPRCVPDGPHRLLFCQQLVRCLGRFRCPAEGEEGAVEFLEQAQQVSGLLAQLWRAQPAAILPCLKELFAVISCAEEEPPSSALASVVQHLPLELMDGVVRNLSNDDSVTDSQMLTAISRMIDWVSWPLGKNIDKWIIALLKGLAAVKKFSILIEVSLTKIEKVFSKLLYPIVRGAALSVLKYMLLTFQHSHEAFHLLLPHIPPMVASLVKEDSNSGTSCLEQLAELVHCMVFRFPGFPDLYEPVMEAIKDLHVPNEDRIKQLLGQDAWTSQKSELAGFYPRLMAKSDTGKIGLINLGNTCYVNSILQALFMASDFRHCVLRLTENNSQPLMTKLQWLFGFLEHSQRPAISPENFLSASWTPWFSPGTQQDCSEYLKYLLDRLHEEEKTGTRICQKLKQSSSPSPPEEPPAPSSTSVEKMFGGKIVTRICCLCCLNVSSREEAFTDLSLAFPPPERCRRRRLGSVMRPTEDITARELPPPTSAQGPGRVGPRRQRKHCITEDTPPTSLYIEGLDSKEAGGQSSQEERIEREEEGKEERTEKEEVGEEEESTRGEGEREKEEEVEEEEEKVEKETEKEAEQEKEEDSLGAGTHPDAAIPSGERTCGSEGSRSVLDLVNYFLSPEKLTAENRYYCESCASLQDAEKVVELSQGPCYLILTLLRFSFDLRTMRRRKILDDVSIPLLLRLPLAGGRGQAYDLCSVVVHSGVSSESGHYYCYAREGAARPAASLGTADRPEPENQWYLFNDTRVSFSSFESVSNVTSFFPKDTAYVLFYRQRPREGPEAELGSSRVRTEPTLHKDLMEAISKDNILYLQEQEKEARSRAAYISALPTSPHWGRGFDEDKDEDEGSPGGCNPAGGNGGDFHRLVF
In short: as §1

[8] = target: T4, UniProt Q9UGI0
T4 sequence (whole entry): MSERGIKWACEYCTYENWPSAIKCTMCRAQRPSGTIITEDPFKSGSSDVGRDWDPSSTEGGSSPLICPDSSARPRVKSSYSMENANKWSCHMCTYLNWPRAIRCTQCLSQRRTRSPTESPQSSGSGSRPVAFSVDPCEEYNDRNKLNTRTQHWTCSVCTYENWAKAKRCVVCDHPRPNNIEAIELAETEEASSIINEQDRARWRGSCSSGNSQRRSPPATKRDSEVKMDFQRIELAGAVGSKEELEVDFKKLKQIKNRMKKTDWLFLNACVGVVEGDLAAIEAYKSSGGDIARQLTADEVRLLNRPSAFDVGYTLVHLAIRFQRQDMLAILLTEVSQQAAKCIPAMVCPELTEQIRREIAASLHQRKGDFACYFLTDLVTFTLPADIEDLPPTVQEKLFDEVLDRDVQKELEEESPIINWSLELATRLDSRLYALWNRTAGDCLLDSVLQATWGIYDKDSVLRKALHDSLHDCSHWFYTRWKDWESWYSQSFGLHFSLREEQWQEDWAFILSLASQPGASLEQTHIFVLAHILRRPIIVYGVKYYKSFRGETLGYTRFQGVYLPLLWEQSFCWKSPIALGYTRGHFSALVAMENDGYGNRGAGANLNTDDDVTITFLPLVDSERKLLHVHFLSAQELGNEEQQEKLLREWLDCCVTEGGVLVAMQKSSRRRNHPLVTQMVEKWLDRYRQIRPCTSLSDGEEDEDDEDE
In short: as §1

[9] = target: T5, YOD1 (UniProt Q5VVQ6)
T5 sequence (whole entry): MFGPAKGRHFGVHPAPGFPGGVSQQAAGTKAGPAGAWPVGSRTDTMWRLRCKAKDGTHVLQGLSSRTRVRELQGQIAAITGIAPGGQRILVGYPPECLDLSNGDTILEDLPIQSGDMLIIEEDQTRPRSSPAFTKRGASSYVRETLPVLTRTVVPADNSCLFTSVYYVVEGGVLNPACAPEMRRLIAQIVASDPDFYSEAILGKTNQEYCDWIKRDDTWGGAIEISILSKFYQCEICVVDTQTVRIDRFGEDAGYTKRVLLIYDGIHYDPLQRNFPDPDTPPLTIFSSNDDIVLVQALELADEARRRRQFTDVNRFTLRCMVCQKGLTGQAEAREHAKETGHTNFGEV
In short: as §1

Measured: log2 ratio of Biotin-Ahx-Ub-VS probe labelling

Cl.Cn1ncc2c1CC(NC(=O)CCl)CC2 (centres undefined)
inactive: [1] -0.0203 | [2] -0.0601 | [3] 0.311 | [4] 0.0472 | [5] -0.0643 | [6] -0.377 | [7] -0.257 | [8] -0.162 | [9] 0.181
